Data taken from PubChem BioAssay (EPA / NIEHS).
Calls of active or inactive are those of the source. Rule for the calls: active = hit-call score of the fitted dose curve at least 0.9, where 1 is the maximum; inactive = score below 0.9.

Tests used:
[1] = read-out: Matrix Metallopeptidase 1 (MMP1), MMP1 (gene 4312); assay: BSK_BE3C_MMP1: BioMAP Diversity Plus: BE3C Assay for Matrix Metallopeptidase 1 (MMP1) Biomarker Activity (AID 2283024); settings: primary human bronchial epithelial cells; actives raise or lower the signal
In short: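 Human primary bronchial epithelial cells (BE3C system) dosed for 24 h; MMP-1 quantified by ELISA. Bidirectional fit against DMSO; cytotoxicity tracked in parallel cultures by SRB total-protein staining.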

[2] = BSK_3C_Vis: BioMAP Diversity Plus: 3C Assay for Morphology Visualization (AID 2283025); settings: primary human endothelial cells (HUVEC);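 note: fitted both ways so gain or loss versus DMSO counts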;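 for AC50: light microscopy image of cell morphology used as background control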
In short: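 Human umbilical vein endothelial cell morphology was inspected by light microscopy 24 h after chemical dosing; scored bidirectionally relative to DMSO.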

[3] = BSK_4H_SRB: Viability Assessment in the BioMAP Diversity Plus: 4H Assay (AID 2283027); settings: primary human endothelial cells (HUVEC);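 for AC50: curves fitted both ways versus DMSO so AC50 may be loss or gain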
In short: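 Human umbilical vein endothelial cells, 24 h after chemical dosing; total protein measured by 0.1% sulforhodamine B staining after 10% TCA fixation, read at 560 nm. Bidirectional fitting against DMSO.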

[4] = BSK_BE3C_SRB: Viability Assessment in the BioMAP Diversity Plus: BE3C Assay (AID 2283028); settings: primary human bronchial epithelial cells;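 for AC50: fitted both ways so AC50 may mark signal gain or loss versus DMSO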
In short: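 Cells (human bronchial epithelial, primary) are treated with chemicals, and after 24 h the parallel cultures are fixed in 10% TCA. These are then stained with 0.1% SRB and read at 560 nm. Gain or loss of signal is fitted relative to DMSO.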

[5] = read-out: Thrombomodulin, THBD (gene 7056); assay: BSK_3C_Thrombomodulin: BioMAP Diversity Plus: 3C Assay for Thrombomodulin Biomarker Activity (AID 2283029); settings: primary human endothelial cells (HUVEC); actives raise or lower the signal
In short: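 Human umbilical vein endothelial cells were exposed to chemicals for 24 h; cell-surface thrombomodulin quantified by ELISA, with bidirectional fitting against DMSO baseline.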

[6] = read-out: Urokinase-type plasminogen activator receptor (uPAR), PLAUR (gene 5329); assay: BSK_4H_uPAR: BioMAP Diversity Plus: 4H Assay for Urokinase-type plasminogen activator receptor (uPAR) Biomarker Activity (AID 2283030); settings: primary human endothelial cells (HUVEC); actives raise or lower the signal
In short: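 Cell-surface uPAR ELISA signal, measured 24 h after dosing human umbilical vein endothelial cells, was analyzed with bidirectional fitting relative to DMSO. Parallel SRB staining of total protein tracked overt cytotoxicity.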

[7] = read-out: Vascular endothelial growth factor receptor 2 (Homo sapiens) (UniProt P35968); assay: BSK_4H_VEGFRII: BioMAP Diversity Plus: 4H Assay for Vascular endothelial growth factor receptor 2 (VEGFR2) Biomarker Activity (AID 2283031); settings: primary human endothelial cells (HUVEC); actives raise or lower the signal;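 for AC50: cell-surface VEGFR2 protein level quantified by ELISA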
In short: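 ELISA read-out of VEGFRII in primary human umbilical vein endothelium, taken 24 h after chemical treatment. Responses are expressed relative to DMSO, with bidirectional fitting.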

[8] = read-out: Human Leukocyte Antigen - DR isotype (HLADR), HLA-DRA (gene 3122); assay: BSK_BE3C_HLADR: BioMAP Diversity Plus: BE3C Assay for Human Leukocyte Antigen - DR isotype (HLADR) Biomarker Activity (AID 2283032); settings: primary human bronchial epithelial cells; actives raise or lower the signal
In short: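 Human primary bronchial epithelial cells (BE3C system) exposed to compound for 24 hours; cell-surface HLA-DR measured by ELISA, fitted bidirectionally relative to DMSO. Total protein by SRB in parallel cultures tracked cytotoxicity.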

[9] = read-out: Vascular cell adhesion molecule 1 (VCAM1), VCAM1 (gene 7412); assay: BSK_4H_VCAM1: BioMAP Diversity Plus: 4H Assay for Vascular cell adhesion molecule 1 (VCAM1) Biomarker Activity (AID 2283033); settings: primary human endothelial cells (HUVEC); actives raise or lower the signal
In short: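 Primary human umbilical vein endothelial cells, 4H stimulation system, treated for 24 h; cell-surface VCAM-1 quantified by ELISA. Bidirectional fitting against DMSO; cytotoxicity tracked by SRB total-protein staining in parallel cultures.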

[10] = read-out: Interferon-gamma inducible Protein 10 (IP10), CXCL10 (gene 3627); assay: BSK_BE3C_IP10: BioMAP Diversity Plus: BE3C Assay for Interferon-gamma inducible Protein 10 (IP10) Biomarker Activity (AID 2283034); settings: primary human bronchial epithelial cells; actives raise or lower the signal
In short: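 Primary human bronchial epithelial cells, with IP-10 measured by ELISA 24 hours after chemical dosing. Bidirectional fit against DMSO; cytotoxicity checked by SRB total protein staining in parallel cultures.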

[11] = read-out: Monokine induced gamma interferon (MIG), CXCL9 (gene 4283); assay: BSK_BE3C_MIG: BioMAP Diversity Plus: BE3C Assay for Monokine induced gamma interferon (MIG) Biomarker Activity (AID 2283035); settings: primary human bronchial epithelial cells; actives raise or lower the signal;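 note: MIG protein measured by ELISA in BE3C cultures after 24 h of dosing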
In short: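 Primary human bronchial epithelial cells treated for 24 h; MIG levels measured by ELISA, fitted bidirectionally versus DMSO. Parallel SRB total-protein staining assessed cytotoxicity.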

[12] = read-out: Transforming growth factor beta 1 (TGFb1), TGFB1 (gene 7040); assay: BSK_BE3C_TGFb1: BioMAP Diversity Plus: BE3C Assay for Transforming growth factor beta 1 (TGFb1) Biomarker Activity (AID 2283036); settings: primary human bronchial epithelial cells; actives raise or lower the signal
In short: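 Primary human bronchial epithelial cells dosed with chemical; TGF-b1 measured by ELISA 24 h after dosing. Bidirectional curve fitting against DMSO negative control; SRB total-protein staining in parallel cultures gauged cytotoxicity.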

[13] = read-out: Plasminogen activator inhibitor-1 (PAI1), SERPINE1 (gene 5054); assay: BSK_BE3C_PAI1: BioMAP Diversity Plus: BE3C Assay for Plasminogen activator inhibitor-1 (PAI1) Biomarker Activity (AID 2283037); settings: primary human bronchial epithelial cells; actives raise or lower the signal
In short: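 Primary human bronchial epithelial cells (BE3C system) exposed 24 h; PAI-1 quantified by ELISA. Parallel sulforhodamine B staining of total protein flags cytotoxicity. Bidirectional fit versus DMSO.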

[14] = read-out: urokinase plasminogen activator (uPA), PLAU (gene 5328); assay: BSK_BE3C_uPA: BioMAP Diversity Plus: BE3C Assay for urokinase plasminogen activator (uPA) Biomarker Activity (AID 2283038); settings: primary human bronchial epithelial cells; actives raise or lower the signal;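 note: uPA protein level quantified by ELISA in cell cultures; uPA read one day after compound addition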
In short: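 Bronchial epithelial cells (human, primary); chemical 24 h; uPA by ELISA; bidirectional fit vs DMSO. SRB (0.1%, after 10% TCA fixation, 560 nm) in parallel cultures for cytotoxicity.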

[15] = read-out: Urokinase-type plasminogen activator receptor (uPAR), PLAUR (gene 5329); assay: BSK_BE3C_uPAR: BioMAP Diversity Plus: BE3C Assay for Urokinase-type plasminogen activator receptor (uPAR) Biomarker Activity (AID 2283039); settings: primary human bronchial epithelial cells; actives raise or lower the signal;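 note: cells exposed to compound for one day before measurement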
In short: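 Primary human bronchial epithelial cells dosed for 24 h; uPAR quantified by ELISA with bidirectional fitting against DMSO. Overt cytotoxicity assessed in parallel cultures by SRB total-protein staining (0.1% SRB, 560 nm).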

[16] = read-out: Interleukin-6 (IL6), IL6 (gene 3569); assay: BSK_CASM3C_IL6: BioMAP Diversity Plus: CASM3C Assay for Interleukin-6 (IL6) Biomarker Activity for (AID 2283040); settings: primary human coronary artery smooth muscle cells; actives raise or lower the signal
[17] = read-out: Tissue plasminogen activator (tPA), PLAT (gene 5327); assay: BSK_BE3C_tPA: BioMAP Diversity Plus: BE3C Assay for Tissue plasminogen activator (tPA) Biomarker Activity (AID 2283041); settings: primary human bronchial epithelial cells; actives raise or lower the signal
In short: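 Primary human bronchial epithelial cells in the BE3C system, exposed to compound for 24 h. tPA was quantified by ELISA; DMSO served as baseline, with gain or loss of signal fitted. Cytotoxicity checked in parallel cultures by SRB total-protein staining.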

[18] = read-out: Interleukin-8 (IL8), CXCL8 (gene 3576); assay: BSK_CASM3C_IL8: BioMAP Diversity Plus: CASM3C Assay for Interleukin-8 (IL8) Biomarker Activity (AID 2283042); settings: primary human coronary artery smooth muscle cells; actives raise or lower the signal;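 note: IL-8 protein level quantified by ELISA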
[19] = read-out: Human Leukocyte Antigen - DR isotype (HLADR), HLA-DRA (gene 3122); assay: BSK_CASM3C_HLADR: BioMAP Diversity Plus: CASM3C Assay for Human Leukocyte Antigen - DR isotype (HLADR) Biomarker Activity (AID 2283043); settings: primary human coronary artery smooth muscle cells; actives raise or lower the signal;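 note: cell-surface HLA-DR protein level quantified by ELISA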

Measured: AC50

c1ccc(-c2cccc(-c3ccccc3)c2)cc1
active: [1] 0.136 µM | [2] 13 µM | [3] 20 µM | [7] 11 µM | [8] 20 µM | [9] 14 µM | [10] 14.4 µM | [17] 6.98 µM
inactive: all other assays above

Cc1cc(C)cc(C)c1
not listed: [12]
inactive: all other assays above

CCOC(=O)C(SP(=S)(OC)OC)c1ccccc1 (stereo not drawn)
active: [2] 37.5 µM | [3] 29.5 µM | [6] 20 µM | [9] 27.1 µM | [10] 20 µM | [19] 20 µM
not listed: [8] | [12]
inactive: all other assays above

CCC(C)(C#N)N=NC(C)(C#N)CC (stereo not drawn)
not listed: [8]
inactive: all other assays above

CCOC(=O)CCN(SN(C)C(=O)Oc1cccc2c1OC(C)(C)C2)C(C)C
active: [2] 20 µM | [9] 31 µM | [10] 14.1 µM | [19] 12.2 µM
not listed: [8]
inactive: all other assays above

O=[N+]([O-])c1cccc2ccccc12
not listed: [12]
inactive: all other assays above

Clc1cccc(Cl)c1Cl
not listed: [8] | [12]
inactive: all other assays above

CC(C)N(C(=O)CCl)c1ccccc1
active: [2] 14.5 µM | [3] 24.5 µM | [4] 29.9 µM | [6] 35.1 µM | [9] 20 µM | [10] 33.5 µM | [16] 32.9 µM | [18] 27.1 µM | [19] 6.14 µM
inactive: [1] | [5] | [7] | [11] | [12] | [13] | [14] | [15] | [17]
